Experimental data published in PubChem BioAssay (NCI).
Values joined by “and” are separate entries in the source; they are usually repeats but may differ in a detail not shown here. Equal entries are not always repeated. About 83,000 compounds went through this panel and 20% of them were active in at least one assay; those are over-represented in the sample as a whole.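 Values shown are percent growth following 48 h exposure of cells in 96-well plates to a single concentration of compound; below 10 was considered active.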 Unmarked numbers belong to inactive results. Active and inactive are the calls of the source.

test system: HL-60(TB) leukemia; assay: NCI-60 one-dose screen, 48 h (100 = growth as untreated, 0 = no growth, -100 = all killed); settings: 10 µM unless noted

Structure (SMILES) | growth
Cc1cc(C(C)(C)C)ccc1S | 111%
COc1ccc(-c2nc3sc(C)nn3c2-c2nc3cc(C)c(C)cc3[nH]2)cc1 | 112%
CC1=C(CCC(C)N(C)Cc2ccc(OCCCN3CCCC3)cc2)C(C)(C)CCC1 (stereo not given) | 24.6%
CCOc1ccccc1/C=N/N1CCCCCC1 | 99.1%
CCN1CCN(CCC(=O)Nc2cccc(-n3cc(-c4ccncc4)c(-c4ccc(Cl)c(OC)c4)n3)c2)CC1 | -42.1% (active)
Cn1c2ccccc2c2nnc(NCCCCO)nc21 | 139%
CCCCCCCCCCCCCCCCNC(=O)Nc1ccc(C)c(NC(=O)NCCCCCCCCCCCCCCCC)c1 | 98.8%
COc1c(NC=O)c2c(c([N+](=O)[O-])c1OC)C(=O)OC2 | 98% and 90.7%
O=c1c2cc(F)ccc2sc2c(Nc3cccnc3)nc3ccccc3c12 | 88.5%
O=c1c(Br)ccc(Br)cc1Br | -58.8% (active)
CC[C@@]1(O)C(=O)OCc2c1cc1n(c2=O)Cc2cc3c(CN(C)C)c(O)ccc3nc2-1 | -7.06% (active) and -36.1% (active)
COc1ccc(Nc2ncccc2C(=O)NCc2cn(Cc3cccc(Oc4ccccc4)c3)nn2)cc1 | 32.1%
O=C(Nc1ccc(Oc2cccc(F)c2)c(Cl)c1)c1cccnc1 | 12.1%
O=C(CCN1CCCC1)Nc1ccc2c(Nc3ccccc3)c3ccccc3nc2c1 | -46% (active)
COc1ccc(-c2nc3ncccn3c2-c2nnc(-c3ccc(F)cc3)o2)cc1 | 91.1%
